# Experimental data reported in the supplement of paper PMC4466140.
# B1: unnamed (peptide)
# chain: RLSFFFPLDPAYIRN
# Legend:
# Experiment in all cases: SPOT peptide array binding signal intensity (averaged, normalized) (arbitrary units (background-subtracted, floor 0; scale differs between SH3 domains)); higher = stronger binding of the SH3 domain to the peptide
# AgAbp1 = molecular target: AgAbp1
# How it was run: (§1)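 To measure binding, SH3 domains from four yeast species were fused to GST, expressed in E. coli BL21(DE3) and purified on glutathione Sepharose. Each domain was incubated at 10 μg/ml overnight at 4°C on cellulose membranes with synthetic 15-mer peptides whose cysteines were replaced by serines. Anti-GST antibody, an HRP anti-mouse secondary and luminol were used for detection, and images were quantified with Genespotter. Reported binding signal is normalized, background-subtracted spot intensity averaged over replicates, in arbitrary units that differ between domains.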
# AgBbc1 = molecular target: AgBbc1
# How it was run: as §1
# AgBem1-D1 = molecular target: AgBem1-D1
# How it was run: as §1
# AgBzz1-D1 = molecular target: AgBzz1-D1
# How it was run: as §1
# AgBzz1-D2 = molecular target: AgBzz1-D2
# How it was run: as §1
# AgCyk3 = molecular target: AgCyk3
# How it was run: as §1
# AgFus1 = molecular target: AgFus1
# How it was run: as §1
# AgHof1 = molecular target: AgHof1
# How it was run: as §1
# AgHse1 = molecular target: AgHse1
# How it was run: as §1
# AgLsb1 = molecular target: AgLsb1
# How it was run: as §1
# AgLsb4 = molecular target: AgLsb4
# How it was run: as §1
# AgMyo5 = molecular target: AgMyo5
# How it was run: as §1
# AgNbp2 = molecular target: AgNbp2
# How it was run: as §1
# AgRvs167 = molecular target: AgRvs167
# How it was run: as §1
# AgSho1 = molecular target: AgSho1
# How it was run: as §1
# AgSla1-D1-D2 = molecular target: AgSla1-D1-D2
# How it was run: as §1
# AgSla1-D3 = molecular target: AgSla1-D3
# How it was run: as §1
# CaAbp1-D1 = molecular target: CaAbp1-D1
# How it was run: as §1
# CaAbp1-D2 = molecular target: CaAbp1-D2
# How it was run: as §1
# CaBbc1 = molecular target: CaBbc1
# How it was run: as §1
# CaBem1-D1 = molecular target: CaBem1-D1
# How it was run: as §1
# CaBzz1-D1 = molecular target: CaBzz1-D1
# How it was run: as §1
# CaBzz1-D2 = molecular target: CaBzz1-D2
# How it was run: as §1
# CaCyk3 = molecular target: CaCyk3
# How it was run: as §1
# CaFus1 = molecular target: CaFus1
# How it was run: as §1
# CaHof1 = molecular target: CaHof1
# How it was run: as §1
# CaHse1 = molecular target: CaHse1
# How it was run: as §1
# CaLsb1 = molecular target: CaLsb1
# How it was run: as §1
# CaLsb4 = molecular target: CaLsb4
# How it was run: as §1
# CaMyo5 = molecular target: CaMyo5
# How it was run: as §1
# CaNbp2 = molecular target: CaNbp2
# How it was run: as §1
# CaRvs167 = molecular target: CaRvs167
# How it was run: as §1
# CaRvs167-3 = molecular target: CaRvs167-3
# How it was run: as §1
# CaSho1 = molecular target: CaSho1
# How it was run: as §1
# CaSla1-D1-D2 = molecular target: CaSla1-D1-D2
# How it was run: as §1
# CaSla1-D3 = molecular target: CaSla1-D3
# How it was run: as §1
# ScAbp1 = molecular target: ScAbp1
# How it was run: as §1
# ScBbc1 = molecular target: ScBbc1
# How it was run: as §1
# ScBem1-D1 = molecular target: ScBem1-D1
# How it was run: as §1
# ScBzz1-D1 = molecular target: ScBzz1-D1
# How it was run: as §1
# ScBzz1-D2 = molecular target: ScBzz1-D2
# How it was run: as §1
# ScCyk3 = molecular target: ScCyk3
# How it was run: as §1
# ScFus1 = molecular target: ScFus1
# How it was run: as §1
# ScHof1 = molecular target: ScHof1
# How it was run: as §1
# ScHse1 = molecular target: ScHse1
# How it was run: as §1
# ScLsb1 = molecular target: ScLsb1
# How it was run: as §1
# ScLsb2 = molecular target: ScLsb2
# How it was run: as §1
# ScLsb3 = molecular target: ScLsb3
# How it was run: as §1
# ScLsb4 = molecular target: ScLsb4
# How it was run: as §1
# ScMyo3 = molecular target: ScMyo3
# How it was run: as §1
# ScMyo5 = molecular target: ScMyo5
# How it was run: as §1
# ScNbp2 = molecular target: ScNbp2
# How it was run: as §1
# ScPex13 = molecular target: ScPex13
# How it was run: as §1
# ScRvs167 = molecular target: ScRvs167
# How it was run: as §1
# ScSho1 = molecular target: ScSho1
# How it was run: as §1
# ScSla1-D1-D2 = molecular target: ScSla1-D1-D2
# How it was run: as §1
# ScSla1-D3 = molecular target: ScSla1-D3
# How it was run: as §1
# SpAbp1-D1 = molecular target: SpAbp1-D1
# How it was run: as §1
# SpBbc1 = molecular target: SpBbc1
# How it was run: as §1
# SpBzz1-D1 = molecular target: SpBzz1-D1
# How it was run: as §1
# SpBzz1-D2 = molecular target: SpBzz1-D2
# How it was run: as §1
# SpCyk3 = molecular target: SpCyk3
# How it was run: as §1
# SpHof1 = molecular target: SpHof1
# How it was run: as §1
# SpHof1-2 = molecular target: SpHof1-2
# How it was run: as §1
# SpHof1-3 = molecular target: SpHof1-3
# How it was run: as §1
# SpHse1 = molecular target: SpHse1
# How it was run: as §1
# SpLsb1 = molecular target: SpLsb1
# How it was run: as §1
# SpLsb4 = molecular target: SpLsb4
# How it was run: as §1
# SpMyo1 = molecular target: SpMyo1
# How it was run: as §1
# SpNbp2 = molecular target: SpNbp2
# How it was run: as §1
# SpPex13 = molecular target: SpPex13
# How it was run: as §1
# SpRvs167 = molecular target: SpRvs167
# How it was run: as §1
# SpSla1-D1-D2 = molecular target: SpSla1-D1-D2
# How it was run: as §1
# SpSla1-D3 = molecular target: SpSla1-D3
# How it was run: as §1
binder,measurement,setting,value
B1,SPOT peptide array binding signal intensity,AgAbp1,≤ 0
same,SPOT peptide array binding signal intensity,AgBbc1,2.25
same,SPOT peptide array binding signal intensity,AgBem1-D1,121
same,SPOT peptide array binding signal intensity,AgBzz1-D1,27
same,SPOT peptide array binding signal intensity,AgBzz1-D2,72.5
same,SPOT peptide array binding signal intensity,AgCyk3,7
same,SPOT peptide array binding signal intensity,AgFus1,854
same,SPOT peptide array binding signal intensity,AgHof1,34
same,SPOT peptide array binding signal intensity,AgHse1,1180
same,SPOT peptide array binding signal intensity,AgLsb1,1.5
same,SPOT peptide array binding signal intensity,AgLsb4,152
same,SPOT peptide array binding signal intensity,AgMyo5,1.5
same,SPOT peptide array binding signal intensity,AgNbp2,34
same,SPOT peptide array binding signal intensity,AgRvs167,4
same,SPOT peptide array binding signal intensity,AgSho1,50
same,SPOT peptide array binding signal intensity,AgSla1-D1-D2,37
same,SPOT peptide array binding signal intensity,AgSla1-D3,8.5
same,SPOT peptide array binding signal intensity,CaAbp1-D1,2
same,SPOT peptide array binding signal intensity,CaAbp1-D2,≤ 0
same,SPOT peptide array binding signal intensity,CaBbc1,≤ 0
same,SPOT peptide array binding signal intensity,CaBem1-D1,24
same,SPOT peptide array binding signal intensity,CaBzz1-D1,32.5
same,SPOT peptide array binding signal intensity,CaBzz1-D2,43
same,SPOT peptide array binding signal intensity,CaCyk3,3
same,SPOT peptide array binding signal intensity,CaFus1,2490
same,SPOT peptide array binding signal intensity,CaHof1,0.5
same,SPOT peptide array binding signal intensity,CaHse1,134
same,SPOT peptide array binding signal intensity,CaLsb1,1.5
same,SPOT peptide array binding signal intensity,CaLsb4,45.5
same,SPOT peptide array binding signal intensity,CaMyo5,187
same,SPOT peptide array binding signal intensity,CaNbp2,474
same,SPOT peptide array binding signal intensity,CaRvs167,57.8
same,SPOT peptide array binding signal intensity,CaRvs167-3,238
same,SPOT peptide array binding signal intensity,CaSho1,1050
same,SPOT peptide array binding signal intensity,CaSla1-D1-D2,≤ 0
same,SPOT peptide array binding signal intensity,CaSla1-D3,35.8
same,SPOT peptide array binding signal intensity,ScAbp1,2
same,SPOT peptide array binding signal intensity,ScBbc1,≤ 0
same,SPOT peptide array binding signal intensity,ScBem1-D1,17
same,SPOT peptide array binding signal intensity,ScBzz1-D1,42
same,SPOT peptide array binding signal intensity,ScBzz1-D2,79
same,SPOT peptide array binding signal intensity,ScCyk3,282
same,SPOT peptide array binding signal intensity,ScFus1,627
same,SPOT peptide array binding signal intensity,ScHof1,2
same,SPOT peptide array binding signal intensity,ScHse1,1380
same,SPOT peptide array binding signal intensity,ScLsb1,0.5
same,SPOT peptide array binding signal intensity,ScLsb2,≤ 0
same,SPOT peptide array binding signal intensity,ScLsb3,48
same,SPOT peptide array binding signal intensity,ScLsb4,9
same,SPOT peptide array binding signal intensity,ScMyo3,9.5
same,SPOT peptide array binding signal intensity,ScMyo5,5
same,SPOT peptide array binding signal intensity,ScNbp2,84.5
same,SPOT peptide array binding signal intensity,ScPex13,6.25
same,SPOT peptide array binding signal intensity,ScRvs167,7.67
same,SPOT peptide array binding signal intensity,ScSho1,738
same,SPOT peptide array binding signal intensity,ScSla1-D1-D2,13
same,SPOT peptide array binding signal intensity,ScSla1-D3,37.5
same,SPOT peptide array binding signal intensity,SpAbp1-D1,1
same,SPOT peptide array binding signal intensity,SpBbc1,0.5
same,SPOT peptide array binding signal intensity,SpBzz1-D1,121
same,SPOT peptide array binding signal intensity,SpBzz1-D2,2
same,SPOT peptide array binding signal intensity,SpCyk3,24
same,SPOT peptide array binding signal intensity,SpHof1,130
same,SPOT peptide array binding signal intensity,SpHof1-2,45
same,SPOT peptide array binding signal intensity,SpHof1-3,389
same,SPOT peptide array binding signal intensity,SpHse1,1620
same,SPOT peptide array binding signal intensity,SpLsb1,≤ 0
same,SPOT peptide array binding signal intensity,SpLsb4,15
same,SPOT peptide array binding signal intensity,SpMyo1,17.8
same,SPOT peptide array binding signal intensity,SpNbp2,69.5
same,SPOT peptide array binding signal intensity,SpPex13,23.5
same,SPOT peptide array binding signal intensity,SpRvs167,11.2
same,SPOT peptide array binding signal intensity,SpSla1-D1-D2,6
same,SPOT peptide array binding signal intensity,SpSla1-D3,32
